D3 antag = qHTS of D3 Dopamine Receptor Antagonist: qHTS; D3R cells, DiscoveRx beta-arrestin luminescence, antagonist mode; stronger effect = lower value; D(3) dopamine receptor (Homo sapiens), P35462; max response, negative = inhibition, %; hit rate 2.5% among 360,000; AID 652054, 2013; in the data active = max response below about -50%; inconclusive = no clear call, values can overlap the other calls
Target sequence (P35462 whole entry, looked up): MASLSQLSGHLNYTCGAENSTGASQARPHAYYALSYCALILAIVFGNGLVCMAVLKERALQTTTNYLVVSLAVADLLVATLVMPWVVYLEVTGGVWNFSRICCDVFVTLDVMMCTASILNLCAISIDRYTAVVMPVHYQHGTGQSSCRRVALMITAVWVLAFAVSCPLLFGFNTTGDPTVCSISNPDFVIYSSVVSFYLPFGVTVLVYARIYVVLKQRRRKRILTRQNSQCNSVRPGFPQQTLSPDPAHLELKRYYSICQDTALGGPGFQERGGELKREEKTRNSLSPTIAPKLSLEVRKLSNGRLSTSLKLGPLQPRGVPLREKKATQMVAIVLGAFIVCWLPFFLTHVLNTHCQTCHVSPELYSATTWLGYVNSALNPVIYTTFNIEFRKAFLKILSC
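Cells plated overnight at 1500 cells/well, then exposed to library compounds with dopamine controls for 90 minutes at 37 degrees C. DiscoveRx reagent added for 30–60 minutes at room temperature; luminescence read, quantitative HTS format.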
D3 ag = qHTS of D3 Dopamine Receptor Agonist: qHTS. hit rate 0.58% among 410,000. max activation, %. D3R DiscoveRx beta-arrestin cells, luminescence, 90 min; in the data active = max activation above about 30%
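Agonist mode: compounds and dopamine controls were applied to plated cells for 90 min at 37 degrees C after an overnight attachment at 1500 cells/well. Luminescent read-out followed 30 - 60 minutes at room temperature with DiscoveRx detection reagent.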
CBFb RUNX1 block = qHTS Assay for Compounds Blocking the Interaction Between CBF-beta and RUNX1 for the Treatment of Acute Myeloid Leukemia | AlphaScreen CBFb-His/RUNX1-biotin binding, biochemical | Runt-related transcription factor 1 (Homo sapiens) + Core-binding factor subunit beta … | 230,000 tested, under 10 active | AID 1477, 2009 | Potency, µM (series often up to 59.8 µM), most hits filed as inhibitors
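CBF-beta (His) and RUNX1 (biotin), 30 nM each; 20 min preassociation; + compound, 15 min; + beads 50 ng each (Ni, streptavidin), 90 min; RT; AlphaScreen read.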
MBNL1-CUG inh = qHTS Assay for Inhibitors of MBNL1-poly(CUG) RNA binding; Muscleblind-like protein 1 (Homo sapiens), Q9NR56; TR-FRET MBNL1-His/biotin-(CUG)12 binding, 665/545 ratio; Potency, µM (top dose mostly 57.5 µM), usual class: inhibitors; hit rate 0.036% among 280,000; active = well fitted inhibition curve with a large enough effect in the signal ratio, with a control signal flat, not every such curve was filed as active; inconclusive = small, poorly fitted or top-dose-only effect, or effect the other way, or a change in a side signal; inactive = no such curve, though single readings can be large or run the other way; the % refers to the signal ratio
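MBNL1-His + Biotin-(CUG)12, cpd titration 92 nM–58 uM; Tb anti-His Ab 0.055 ng/ul, SA-XL665 5 nM (final); 60 min RT; ratiometric 665/545 nm, Ex 340 nm; normalized to buffer and full-complex controls.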
PTHR1 ag = qHTS for PTHR1 Agonists: Primary Screen; HEK293 GP2 PTHR1 cells, GloSensor cAMP luminescence, 1 h; hit rate 0.075% among 410,000; Potency, µM (highest dose often 115 µM), usual class: activators; Parathyroid hormone/parathyroid hormone-related peptide receptor (Homo sapiens), Q03431; note: nearly all actives have a fitted effect of over 55% in size
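HEK-293-derived GP2 cells expressing PTHR1 and a GloSensor cAMP reporter, 3,000/well, plated overnight, given luciferin plus IBMX (each 0.5 mM as added) for 1 h at 37 °C, then compound for 1 h at 37 °C. Luminescence was read after 15 min at room temperature.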
Integrin act MD = qHTS for Activators of Integrin-Mediated Alleviation for Muscular Dystrophy; alpha7betagal myoblasts, beta-gal FDG fluorescence, 48 h; Potency, µM (titrated, usually from 38.3 µM), usual class: activators; hit rate 0.064% among 350,000; AID 624291, 2012; note: nearly all actives have a fitted effect of over 60% in size
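alpha7betagal+/- myoblasts (passage 13, 250/well) treated 48 h at 37C with compounds at 1:260 dilution of DMSO stock. Lysed, then beta-galactosidase activity read as FDG fluorescence (ex 480/em 540) after 30 min, with pre-read for autofluorescence.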
Hits are given with their value; n = inactive; u = inconclusive; x = no result shown; ! = repeats disagree. This is a sample that favours compounds with a hit; in the whole collection about 2.8% have one here. Unless noted, calls come from the whole dose curve; as a rule, active = well fitted curve in the direction sought with a large enough effect; inconclusive = small, poorly fitted or top-dose-only effect, or another doubt; inactive = no such curve, though single readings can be large; an effect the other way counts as inactive or inconclusive.

SMILES | D3 antag | D3 ag | CBFb RUNX1 block | MBNL1-CUG inh | PTHR1 ag | Integrin act MD
CCOc1ccc(CCN2C(=S)N([C@@H](Cc3ccc(O)cc3)CN3CCCC3CN3C(=S)NC[C@@H]3Cc3ccc(O)cc3)C[C@@H]2CC(C)C)cc1 (stereo partly drawn) | -68.2 | n | x | x | n | n
O=C(CCNC(=O)Cn1ccc2ccccc2c1=O)NCCCN1CCN(c2ccccc2F)CC1 | -68 | n | n | n | n | n
CCOC(=O)c1c(NC(=O)CSc2nnc(C)c(=O)[nH]2)sc2c1CCCC2 | n | n | n | n | n | n
O=C1N=C(N2CCCC2)CN1c1ccccc1 | n | n | n | n | n | n
O=[N+]([O-])c1cnc(Sc2ccncn2)s1 | -125 | n | n | u | n | n
O=C(NCc1ccccc1CN1CCCC1)c1ccc(Cl)c(S(=O)(=O)N2CCCC2)c1 | -50 | n | x | x | n | n
CCCc1cc(=O)oc2cc(OC(C)C(=O)NCC3CCC(C(=O)O)CC3)c(Cl)cc12 (stereo not drawn) | n | n | x | n | n | n
O=C(c1cc2ccccc2o1)c1nc2c(n1O)CCCCC2 | -79.1 | n | n | n | n | n
COc1cc(C(NC=O)C(=O)Nc2c(C)cccc2C)ccc1O (stereo not drawn) | n | n | n | x | n | n
COc1cccc(N2CCN(CC(=O)Nc3ccccc3C(=O)NCc3ccccc3)CC2)c1 | n | n | x | x | n | n
Cc1ccc(OCCCN2CCC(C(O)(c3ccccc3)c3ccccc3)CC2)cc1 | n | n | x | x | n | x
Cc1ccc(NC(=S)NNC(=O)Nc2ccccc2)cc1 | -51.8 | n | n | n | n | n
CCCc1nc2ccc(C)cn2c1Cc1cccc(F)c1 | n | n | x | x | n | x
NS(=O)(=O)c1ccc(NC(=O)c2ccc(CNS(=O)(=O)c3cc(C(F)(F)F)ccc3Cl)cc2)cc1 | n | n | n | n | n | 10µM
O=C(Nc1ccc(F)cc1)C(c1ccccc1)N1CCN(c2ccncc2)CC1 (stereo not drawn) | n | n | x | x | n | x
CC(C)CN(C(=O)COc1ccc([N+](=O)[O-])cc1)c1c(N)n(CC(C)C)c(=O)[nH]c1=O | n | n | x | x | u | u
COc1ccc(CN2CN(c3ccc(Cl)cc3)C(=O)N(n3cnnc3)C2)cc1 | n | n | n | u | n | n
CCOc1cc(C(=O)Nc2cccc3ncccc23)cc(OCC)c1OCC | n | 35 | n | u | n | n
OC(c1ccccc1)(c1ccccc1)C1CCN(CCCOc2ccc(F)cc2)CC1 | -95 | n | x | x | n | x
CCCCC[C@H]1CN(Cc2ccc(OC)cc2)C(=O)[C@@H]1CC(=O)NCc1ccccc1 | n | n | x | n | n | n
Fc1ccccc1CSc1ccc(-c2ccco2)nn1 | n | n | n | n | n | n
COc1ccccc1C(=O)Nc1ccc(C(=O)OCc2cc(=O)n3c4c(sc3n2)CCCC4)cc1 | x | n | x | x | n | x
Nc1nn(-c2ccccc2)nc1C(=O)OCc1ccccc1 | -65 | n | n | n | n | n
Cc1cccc(C)c1NC(=O)C(NC=O)c1ccc(Cl)cc1 (stereo not drawn) | -56 | n | n | n | n | n
O=S(=O)(NCCC1=CCCCC1)c1cccc(S(=O)(=O)N2CCOCC2)c1 | -71.8 | n | n | n | n | n
SMILES | D3 antag | D3 ag | CBFb RUNX1 block | MBNL1-CUG inh | PTHR1 ag | Integrin act MD
CN(Cc1ccccc1)C1CCCN(C(=O)c2ccc(Cl)s2)C1 (stereo not drawn) | -82 | n | x | n | n | n
CN(C)CCNC(=O)c1nn(C)c2c1CCc1ccccc1-2 | n | n | x | n | n | n
CCc1ccc([C@@H]2C[C@H]3[C@@H](CN2S(=O)(=O)c2ccc(C)cc2)C(=O)C[C@@H](c2ccc(C)cc2)N3S(=O)(=O)c2ccc(C)cc2)cc1 | n | n | x | x | n | n
CCCCN(C(=O)c1ccccc1Cl)C(CC(C)C)c1nc2ccccc2[nH]1 (stereo not drawn) | n | 48 | x | x | n | x
O=C(NCCCN1CCN(c2ccccc2)CC1)Nc1ccccc1C(F)(F)F | u | 30.4 | n | n | n | n
O=C(CCNC(=O)Cn1ccc2ccccc2c1=O)NCCCN1CCN(c2ccc(F)cc2)CC1 | u | n | n | n | n | n
CSc1ccccc1C(=O)Nc1ccc2c(c1)OCCO2 | n | n | n | n | n | n
O=C(NC(=S)NNC(=O)c1ccccc1O)c1cccc([N+](=O)[O-])c1 | n | 43 | x | n | n | n
CCc1ccccc1NC(=O)CC(C)n1nc(C)cc1C (stereo not drawn) | x | n | x | x | n | x
O=[N+]([O-])c1c(Nc2cccc(O)c2)cc(Cl)c2nonc12 | -131 | n | x | u | n | n
Nc1ccccc1SC(CC(=O)c1ccccc1)c1ccc([N+](=O)[O-])cc1 (stereo not drawn) | -51 | n | x | x | n | n
Cc1cc(Br)ccc1OCCN1CCCC1 | -69 | n | x | n | n | n
COCCNC(=O)/C(C#N)=c1\s/c(=C\c2ccccc2OC(F)F)c(=O)n1Cc1ccccc1 | x | x | n | n | x | x
CN(C)c1ccc(NC(=O)Cn2c(SCc3ccc(F)cc3)nc3ccncc32)cc1 | x | n | x | x | n | x
OC(COCc1ccccc1)CN1CCN(c2ccccc2)CC1 (stereo not drawn) | u | n | n | n | n | n
O=C(CCOc1ccccc1)Nc1ccnn1C1CCN(CCc2ccccc2)CC1 | -52 | n | x | n | u | n
CCc1nn(CC(=O)N2CCCCC2)c(=O)c2cc3sccc3n12 | x | n | x | x | n | x
CCCCCCSc1ccc([C@H]2N[C@@](Cc3ccccc3)(C(=O)OC)[C@H]3C(=O)N(CC)C(=O)[C@@H]23)cc1 | n | n | x | x | n | n
COc1ccccc1NC(=O)CN1CCN(c2ccccc2OC)CC1 | n | n | n | n | n | n
COc1ccc(CC2=CC(=O)c3ccccc3C2=O)cc1 | -56 | n | x | u | n | n
CCOC(=O)C1CCN(c2ncnc3c2nnn3C)CC1 | x | n | x | x | n | x
Cc1cc(=O)[nH]c2nnc(SCC(N)=O)n12 | x | n | x | x | n | x
CCOC(=O)C1(C(=O)OCC)NC(=O)CC1CC(C)C (stereo not drawn) | n | n | x | x | n | n
COc1ccc(CC(C)N2CCN(c3cccc(C(F)(F)F)c3)CC2)cc1OC (stereo not drawn) | -88 | n | n | n | n | n
COc1ccc(NC(=O)CN2CCc3ccccc3C2)cc1 | -80 | n | x | x | n | n
O=S(=O)(/C=C/C=C/S(=O)(=O)c1ccccc1)c1ccccc1 | -101 | n | x | x | n | n
CCN(Cc1ccccc1)S(=O)(=O)c1ccc(C(=O)Nc2nnc(C)o2)cc1 | n | n | x | n | n | n

High-throughput results: PubChem, National Center for Advancing Translational Sciences (NCATS)
